Shown are actives, neighbours in structure and some others; about 2.9% of the full set was active somewhere.
EPAC2 ant val: Validation qHTS for antagonist of cAMP-regulated guanine nucleotide exchange factor 4 (EPAC2) | Rap guanine nucleotide exchange factor 4 (Homo sapiens), Q8WZA2 | EPAC2 Rap1B BODIPY-GDP exchange, fluorescence | Potency, µM (doses to about 112 µM), without a hit: top-dose activity, negative = inhibition, actives largely listed as inhibitors | 16,000 compounds, 1.7% hits;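 further: 100% = activation by cAMP agonist control; nearly all actives have a fitted effect of over 40% in size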
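Fluorescent exchange read-out: 100 nM EPAC2 with 250 nM RAP1B–BODIPY-GDP and 50 uM GDP; BODIPY-GDP release lowers fluorescence. Read at 480/540 nm every 5 min for 30 min at room temperature; normalized to 6.5 mM cAMP.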
EPAC1 ag val: Validation qHTS for agonist of cAMP-regulated guanine nucleotide exchange factor 3 (EPAC1) | Rap guanine nucleotide exchange factor 3 (Homo sapiens), O95398 | EPAC1 Rap1b BODIPY-GDP exchange, fluorescence | Potency, µM, for the others: max response, positive = active, hits mostly activators | 16,000 compounds, 1% hits | AID 1645883, 2021; further: nearly all actives have a fitted effect of over 70% in size
Target sequence (O95398 whole entry, looked up): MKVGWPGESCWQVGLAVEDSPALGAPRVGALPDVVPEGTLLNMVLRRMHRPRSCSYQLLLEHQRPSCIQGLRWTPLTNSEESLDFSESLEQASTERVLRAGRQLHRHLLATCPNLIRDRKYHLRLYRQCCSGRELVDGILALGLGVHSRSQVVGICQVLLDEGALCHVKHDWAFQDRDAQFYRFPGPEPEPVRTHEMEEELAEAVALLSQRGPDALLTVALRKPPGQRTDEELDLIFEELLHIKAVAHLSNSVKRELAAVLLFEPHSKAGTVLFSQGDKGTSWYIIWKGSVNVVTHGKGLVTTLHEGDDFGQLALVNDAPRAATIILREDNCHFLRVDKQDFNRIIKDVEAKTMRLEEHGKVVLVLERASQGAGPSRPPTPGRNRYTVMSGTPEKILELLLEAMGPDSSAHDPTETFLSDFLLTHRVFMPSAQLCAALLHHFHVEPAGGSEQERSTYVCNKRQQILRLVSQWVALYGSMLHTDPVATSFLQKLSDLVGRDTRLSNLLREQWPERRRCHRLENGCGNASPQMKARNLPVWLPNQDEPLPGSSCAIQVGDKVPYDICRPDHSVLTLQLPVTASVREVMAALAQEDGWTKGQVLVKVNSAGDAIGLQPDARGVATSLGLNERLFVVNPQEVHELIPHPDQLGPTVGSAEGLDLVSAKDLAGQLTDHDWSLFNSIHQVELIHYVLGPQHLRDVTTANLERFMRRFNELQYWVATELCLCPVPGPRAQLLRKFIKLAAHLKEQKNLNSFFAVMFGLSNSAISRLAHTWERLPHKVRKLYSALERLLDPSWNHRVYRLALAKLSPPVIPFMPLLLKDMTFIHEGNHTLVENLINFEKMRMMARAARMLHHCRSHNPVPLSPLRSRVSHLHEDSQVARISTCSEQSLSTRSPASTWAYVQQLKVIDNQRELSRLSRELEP
Active calls of the source: *; ! = not active in a repeat; [ ] = dose if it differs, or a comment. The call rests on the fitted dose curve; in most records, active means well fitted curve in the direction sought with a large enough effect; inconclusive means small, poorly fitted or top-dose-only effect, or another doubt; inactive means no such curve, though single readings can be large; an effect the other way counts as inactive or inconclusive. Unless noted, on the % scale 0 is the no-effect control and ±100 the full control effect; potency means the concentration at half of the fitted maximal effect.

COc1ccc(-c2nc3cnc(Nc4cccc(OC)c4)nc3n(CCC#N)c2=O)cc1 was read as EPAC2 ant val 3% and EPAC1 ag val 100µM*.
For COc1cc(O)c(C(=O)/C=C/c2ccc(OC)c(O)c2)c(OC)c1 the results were EPAC2 ant val -27% and EPAC1 ag val 100µM*.
Screening COCCn1c(=O)c(-c2cccs2)nc2cnc(Nc3ccccc3)nc21 returned EPAC2 ant val 71% and EPAC1 ag val 100µM*.
Screening CC(=O)Oc1ccc(C(c2ccc(OC(C)=O)cc2)c2ccccn2)cc1 returned EPAC2 ant val 18µM* and EPAC1 ag val -44%.
CC(=O)C[C@H]1c2ccccc2S(=O)(=O)N1C1CCCC1 was read as EPAC2 ant val inconclusive and EPAC1 ag val -17%.
O=C(CCN1CCN(CCO)CC1)N1c2ccccc2Sc2ccc(C(F)(F)F)cc21 was read as EPAC2 ant val 7% and EPAC1 ag val 13%.
CC1(C)[C@H](C(=O)O)N2C(=O)C[C@H]2S1(=O)=O was read as EPAC2 ant val -19% and EPAC1 ag val 5%.
`CN1CCCC1CCOC(C)(c1ccccc1)c1ccc(Cl)cc1` (stereo not drawn) gave EPAC2 ant val inconclusive and EPAC1 ag val -2%.
COCCn1c(=O)c(-c2ccc(OC)cc2)nc2cnc(Nc3cccc(OC)c3)nc21 was read as EPAC2 ant val inconclusive and EPAC1 ag val 112µM*.
For COC(=O)Nc1nc2ccc(C(=O)c3ccccc3)cc2[nH]1 the results were EPAC2 ant val -11%[56.6 µM] and EPAC1 ag val -26%.
c1ccc(CCNc2nc(-c3ccccc3)cs2)cc1 was read as EPAC2 ant val -14% and EPAC1 ag val 100µM*.
COc1ccc(C(C)=O)cc1 was read as EPAC2 ant val -29% and EPAC1 ag val 14%.
For C/C1=C2N=C(/C=C3N=C(/C(C)=C4\[N-]C(C(CC(N)=O)C4(C)CCC(=O)NCC(C)OP(=O)([O-])OC4C(CO)OC(n5cnc6cc(C)c(C)cc65)C4O)C4(C)N=C1C(CCC(N)=O)C4(C)CC(N)=O)C(CCC(N)=O)C\3(C)C)C(CCC(N)=O)C/2(C)CC(N)=O.[CH3-].[Co+3] (stereo not drawn) the results were EPAC2 ant val 10µM* and EPAC1 ag val 2%.
`CN(C)c1ncc2nc(-c3cccc(C#N)c3)c(=O)n(C)c2n1` gave EPAC2 ant val 3% and EPAC1 ag val -13%.
`COC(=O)C1=C(C)NC(C)=C([N+](=O)[O-])[C@H]1c1ccccc1C(F)(F)F` gave EPAC2 ant val 50µM* and EPAC1 ag val -15%.
`CC(C)c1ccc2c(c1)CC[C@@H]1[C@@](C)(CN)CCC[C@]21C` gave EPAC2 ant val -11% and EPAC1 ag val -19%.
`O=S(c1cc(Cl)cc(Cl)c1O)c1cc(Cl)cc(Cl)c1O` gave EPAC2 ant val inconclusive and EPAC1 ag val -3%.
Cc1ccc(CN2C[C@H](Sc3ccccn3)C[C@H]2C(=O)Nc2ccc3sc(C)nc3c2)s1 was read as EPAC2 ant val 0% and EPAC1 ag val 9%.
Screening O=S1(=O)CCOC[C@H](CC2CCCCC2)N1Cc1cccc(C(F)(F)F)c1 returned EPAC2 ant val 18µM* and EPAC1 ag val -116%.
For COc1ccc(Nc2ncc3nc(-c4cccs4)c(=O)n(Cc4cccc(OC)c4)c3n2)cc1 the results were EPAC2 ant val 12% and EPAC1 ag val inconclusive.
For c1ccc(CNc2cc(-c3ccoc3)ncn2)cc1 the results were EPAC2 ant val -13% and EPAC1 ag val 6%.
FC(F)OC(Cl)C(F)(F)F (stereo not drawn) was read as EPAC2 ant val inactive and EPAC1 ag val 35µM*.
`O=c1[nH]cnc2c1nc(Cl)n2C1OC(CO)C(O)C1O` (stereo not drawn) gave EPAC2 ant val -6% and EPAC1 ag val 4%.
For CN(C)Cc1ccccc1-c1nc(N2CCOCC2)c2ccccc2n1 the results were EPAC2 ant val -4% and EPAC1 ag val 3%.
CC(C)(Sc1ccc(CCN(CCCCC2CCCCC2)C(=O)NC2CCCCC2)cc1)C(=O)O was read as EPAC2 ant val 45µM*! and EPAC1 ag val -4%.
Screening O=c1c(-c2cc(F)cc(F)c2)nc2cnc(N3CCNCC3)nc2n1Cc1cccs1 returned EPAC2 ant val 45µM* and EPAC1 ag val inconclusive.
`COc1ccc(-c2nc3cnc(N4CCNCC4)nc3n(Cc3cccc(OC)c3)c2=O)cc1` gave EPAC2 ant val -98% and EPAC1 ag val inconclusive.
For O=C(/C=C/c1ccc(O)c(O)c1)O[C@@H]1C[C@@](OC(=O)/C=C/c2ccc(O)c(O)c2)(C(=O)O)C[C@@H](O)[C@@H]1O the results were EPAC2 ant val 9% and EPAC1 ag val -3%.
Screening CCOc1cccc(CN2CCC(n3cc(C(=O)N4CCCCC4)nn3)CC2)c1O returned EPAC2 ant val -5% and EPAC1 ag val -3%.
`Cc1cc(C)c(S(=O)(=O)Nc2ccccc2C(F)(F)F)c(C)c1` gave EPAC2 ant val 45µM* and EPAC1 ag val 6%.
For COc1cccc2c1C(=O)c1c(O)c3c(c(O)c1C2=O)C[C@@](O)(C(C)=O)C[C@@H]3O[C@H]1C[C@H](N)[C@H](O)[C@H](C)O1 the results were EPAC2 ant val 41%[29.6 µM] and EPAC1 ag val 112µM*!.
Screening COc1cc(-c2coc3cc(OCc4ccccc4)c(OC)c(O)c3c2=O)cc(O)c1OC returned EPAC2 ant val -18% and EPAC1 ag val 112µM*.
`O=C(c1cccc(F)c1)N1CCC2(CC1)CN(c1ccncc1)C2` gave EPAC2 ant val -27% and EPAC1 ag val inconclusive.
NC1=NC2C(N=C(Br)N2[C@@H]2O[C@H]3COP(=O)(O)O[C@@H]3[C@@H]2O)C(=O)N1 (stereo partly drawn) was read as EPAC2 ant val inconclusive and EPAC1 ag val 17%.
Screening O=C(Oc1ccccc1)N1CCC2(CCCN(c3cccc(-c4ccccc4)c3)C2)CC1 returned EPAC2 ant val -19% and EPAC1 ag val inconclusive.
Screening COc1ccc(C(=O)Oc2ccc3c(-c4ccc(OC)cc4)cc(=O)oc3c2)cc1 returned EPAC2 ant val 21% and EPAC1 ag val -9%.
Screening O=C(c1cnccn1)N1CCC2(CCCN(c3ccccn3)C2)CC1 returned EPAC2 ant val -24% and EPAC1 ag val 13%.
Screening CC(=O)Oc1ccc2c(c1)CC[C@@H]1[C@@H]2CC[C@]2(C)[C@@H](O)CC[C@@H]12 returned EPAC2 ant val 88% and EPAC1 ag val 28µM*.
For COc1cccc2oc(-c3ccc(O)cc3)cc(=O)c12 the results were EPAC2 ant val -2% and EPAC1 ag val -13%.
`COC(=O)C1=C(C)NC(C)=C([N+](=O)[O-])[C@@H]1c1ccccc1C(F)(F)F` gave EPAC2 ant val 40µM* and EPAC1 ag val -14%.
For CN(C)c1ncc2nc(-c3ccc(F)cc3)c(=O)n(Cc3cccs3)c2n1 the results were EPAC2 ant val 1% and EPAC1 ag val -12%.
For COc1cccc(-c2nccc(NCc3cnc(C)cn3)n2)c1 the results were EPAC2 ant val -30% and EPAC1 ag val 1%.
COc1ccccc1-c1nc(N(C)Cc2ccco2)c2ccccc2n1 was read as EPAC2 ant val inconclusive and EPAC1 ag val -1%.
COc1cc(-c2coc3cc(O[C@H]4OC(CO)C(O)C(O)C4O)c(OC)c(O)c3c2=O)cc(O)c1OC (stereo partly drawn) was read as EPAC2 ant val -7% and EPAC1 ag val 20%.
